Compound activity from PubChem.
CYP2C19 act: increases human CYP2C19 enzyme activity. AID 1025. 96,000 tested, under 10 active. P33261. activation factor at 5 µM. recombinant CYP2C19, luciferin-H EGE luminescence; stronger effect = higher value; 0 = fully inhibited enzyme, 1 = untreated enzyme;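 active = activation factor of at least 2 at 5 µM in the primary screen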;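 note: 0 = wells with 2.5 mM tranylcypromine and 1 = vehicle-only wells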
CYP2C9 activ: increases human cytochrome P450 2C9 activity. 1.4% of 96,000 active. activation factor at 5 µM. P11712. recombinant CYP2C9, luciferin-H conversion, luminescence; stronger effect = higher value; factor 1 = untreated enzyme, 0 = blocked;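 active = activation factor of 2 or more for CYP2C9 at a 5 µM dose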;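 note: 0 = sulfaphenazole-blocked wells and 1 = vehicle-only wells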
Cav3 T inh: inhibitors of human Cav3.2 T-type calcium channel; O95180; Cav3.2-expressing cells, Fluo-4 calcium fluorescence FDSS; stronger effect = lower value; B-score at 10 µM; 4% of 100,000 active; AID 449739;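 active = single-dose well whose peak fluorescence ratio is a statistical outlier from its plate by either plate-standardised score or position-corrected B-score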
Target sequence (O95180 whole entry, looked up): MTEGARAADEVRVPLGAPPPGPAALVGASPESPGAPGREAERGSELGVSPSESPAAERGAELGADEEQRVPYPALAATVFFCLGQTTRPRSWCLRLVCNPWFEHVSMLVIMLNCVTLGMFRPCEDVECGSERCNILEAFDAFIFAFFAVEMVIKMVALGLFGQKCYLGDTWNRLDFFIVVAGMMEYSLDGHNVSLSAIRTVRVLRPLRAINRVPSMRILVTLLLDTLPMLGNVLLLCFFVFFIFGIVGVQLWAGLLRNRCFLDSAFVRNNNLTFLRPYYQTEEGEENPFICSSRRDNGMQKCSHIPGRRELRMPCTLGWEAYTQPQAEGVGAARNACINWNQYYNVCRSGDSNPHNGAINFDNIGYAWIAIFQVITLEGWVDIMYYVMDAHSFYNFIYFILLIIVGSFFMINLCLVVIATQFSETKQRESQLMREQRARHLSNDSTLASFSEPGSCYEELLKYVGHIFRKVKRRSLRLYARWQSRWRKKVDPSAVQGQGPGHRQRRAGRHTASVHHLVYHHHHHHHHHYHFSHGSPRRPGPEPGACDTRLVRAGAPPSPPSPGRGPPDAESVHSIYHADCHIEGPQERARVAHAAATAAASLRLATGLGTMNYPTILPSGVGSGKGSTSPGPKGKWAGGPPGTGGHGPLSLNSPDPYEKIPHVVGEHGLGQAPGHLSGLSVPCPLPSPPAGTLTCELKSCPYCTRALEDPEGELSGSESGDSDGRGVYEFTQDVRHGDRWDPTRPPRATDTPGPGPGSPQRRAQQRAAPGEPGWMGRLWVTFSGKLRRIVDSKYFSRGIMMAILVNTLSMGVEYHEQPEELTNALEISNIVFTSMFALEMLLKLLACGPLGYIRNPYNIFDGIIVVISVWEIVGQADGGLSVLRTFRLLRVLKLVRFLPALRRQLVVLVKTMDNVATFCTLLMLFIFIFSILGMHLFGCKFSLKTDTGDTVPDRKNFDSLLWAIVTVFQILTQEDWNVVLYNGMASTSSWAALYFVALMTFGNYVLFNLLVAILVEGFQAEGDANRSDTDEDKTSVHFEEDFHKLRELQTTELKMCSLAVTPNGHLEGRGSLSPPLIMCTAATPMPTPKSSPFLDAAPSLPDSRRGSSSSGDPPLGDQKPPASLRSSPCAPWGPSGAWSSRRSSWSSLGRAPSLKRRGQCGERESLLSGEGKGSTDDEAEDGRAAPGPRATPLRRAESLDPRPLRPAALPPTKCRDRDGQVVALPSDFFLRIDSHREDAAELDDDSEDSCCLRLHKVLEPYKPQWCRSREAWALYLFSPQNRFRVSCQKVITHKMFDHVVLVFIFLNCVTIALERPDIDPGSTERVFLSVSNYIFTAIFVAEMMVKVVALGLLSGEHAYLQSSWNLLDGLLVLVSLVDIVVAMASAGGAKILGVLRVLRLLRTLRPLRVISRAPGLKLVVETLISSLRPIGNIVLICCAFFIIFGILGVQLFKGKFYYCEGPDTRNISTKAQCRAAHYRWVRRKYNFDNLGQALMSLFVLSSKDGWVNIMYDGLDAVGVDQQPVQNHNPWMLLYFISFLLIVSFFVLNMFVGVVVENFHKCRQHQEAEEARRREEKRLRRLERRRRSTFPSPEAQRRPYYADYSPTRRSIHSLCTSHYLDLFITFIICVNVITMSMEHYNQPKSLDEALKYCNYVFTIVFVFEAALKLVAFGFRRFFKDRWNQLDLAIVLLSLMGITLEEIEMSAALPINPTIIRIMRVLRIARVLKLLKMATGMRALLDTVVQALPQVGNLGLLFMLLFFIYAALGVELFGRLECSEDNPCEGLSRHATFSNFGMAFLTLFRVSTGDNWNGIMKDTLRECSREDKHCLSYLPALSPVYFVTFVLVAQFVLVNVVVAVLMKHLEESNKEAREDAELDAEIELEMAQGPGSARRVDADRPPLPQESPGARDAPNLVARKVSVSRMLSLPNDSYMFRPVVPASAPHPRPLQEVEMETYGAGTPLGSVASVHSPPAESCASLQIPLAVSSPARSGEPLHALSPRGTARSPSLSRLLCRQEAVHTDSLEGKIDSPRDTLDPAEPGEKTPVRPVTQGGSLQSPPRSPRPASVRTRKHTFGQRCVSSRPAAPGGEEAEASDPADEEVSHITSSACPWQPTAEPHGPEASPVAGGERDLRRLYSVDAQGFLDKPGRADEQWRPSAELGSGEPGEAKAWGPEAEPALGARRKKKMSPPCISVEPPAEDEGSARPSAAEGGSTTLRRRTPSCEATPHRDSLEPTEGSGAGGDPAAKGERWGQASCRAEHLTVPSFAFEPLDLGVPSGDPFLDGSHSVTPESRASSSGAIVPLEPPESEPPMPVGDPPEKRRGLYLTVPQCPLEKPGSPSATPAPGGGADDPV
CYP2C9 inh: human CYP2C9 inhibition | inhibition, % at 5 µM | CYP2C9 Supersomes, luciferin-H conversion, luminescence | P11712 | AID 777 | 20% of 96,000 active;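 active = blocking of liver enzyme CYP2C9 beyond about 50% at 5 µM, limit read from the data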
CYP2C19 inhib: human CYP2C19 inhibition. AID 778. CYP2C19 Supersomes, luciferin-H EGE luminescence, 30 min. P33261. inhibition, % at 5 µM. 21% of 96,000 active;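 active = CYP2C19 inhibition above a set limit at 5 µM in the primary screen, cut at about 50% in these data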;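 note: plate controls were negative control wells for no effect and 2.5 mM tranylcypromine positive control for full effect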
Starred values were filed as active, the others as inactive; . = no result shown. Most compounds without a hit are left out; they make up all but 27% or so of the library.

SMILES | CYP2C19 act | CYP2C9 activ | Cav3 T inh | CYP2C9 inh | CYP2C19 inhib
COc1ccc(OC)c(C2CC(=O)N3CN(c4cccc(Cl)c4C)CSC3=C2C#N)c1 (stereo unspecified) | 0.7 | 0 | -2.7 | 97* | 31
CC(C)NC(=O)C1(O)c2ccccc2NC(=O)N1c1ccc(Cl)c(Cl)c1 (stereo unspecified) | 0.7 | 0.5 | -0.5 | 46 | 26
Cc1ccc2nc(SCC(=O)NCc3cccs3)c(C#N)cc2c1 | 1 | 0.9 | 0.47 | 12 | 1
Cc1ccccc1-c1nc(CS(=O)(=O)CC(=O)NCc2ccccc2)c(C)o1 | 0.6 | 0.9 | -4.2* | 8 | 39
CC1Cc2ccccc2N1Cc1nc2cc(Cl)ccc2c(=O)[nH]1 (stereo unspecified) | 0.4 | 0.2 | -1.9 | 80* | 57*
Oc1ccc(Cl)cc1C1=NCCNC(C(F)(F)C(F)F)=C1 | 1 | 1 | 0.89 | 3 | 2
CCOC(=O)c1sc(NC(=O)c2sccc2C)cc1C | 0.7 | 0.7 | . | 29 | 32
CC1Cc2ccccc2N1S(=O)(=O)c1cccc(C(=O)c2nccn2C)c1 (stereo unspecified) | 0.6 | 0.6 | -0.061 | 44 | 36
CC(c1cccnc1)N(CCN(C)C)C(=O)Nc1ccc(Cl)cc1 (stereo unspecified) | 0.5 | 0.7 | -0.74 | 28 | 49
Cc1ccc(S(=O)(=O)Nc2c(C)n(C)n(-c3ccccc3)c2=O)cc1 | 0.9 | 1.1 | -0.23 | -9 | 14
CCNc1nc(NCC)nc(SCCOC(=O)COc2ccc(Cl)cc2Cl)n1 | 0.9 | 0.8 | 0.77 | 18 | 12
COc1cccc(NC(=O)CSc2nncn2N)c1 | 0.9 | 1 | -0.03 | -3 | 6
COc1ccc2nc(C3CCCCC3)c3c(c2c1)CCC3 | . | . | 0.48 | . | .
CC(C)C(=O)N(Cc1ccc2c(c1)OCO2)Cc1ccccn1 | 0.2 | 0.8 | 0.13 | 16 | 76*
Cc1cc(C)n(C2CCCCC2OC(=O)c2ccccc2)n1 (stereo unspecified) | 0.5 | 0.8 | -2.3 | 19 | 53*
CCCc1[nH]nc2c1C(c1ccc(OCCN3CCOCC3)c(OCC)c1)C(C#N)=C(N)O2 (stereo unspecified) | 1 | 0.7 | 0.0018 | 27 | -4
COc1cccc(-c2noc(C3CCCN(C(=O)Cc4ccccc4)C3)n2)c1 (stereo unspecified) | 0.7 | 0.6 | 0.018 | 41 | 30
CCn1c(C(=O)N2CCCC(C(=O)O)C2)cc2sccc21 (stereo unspecified) | . | . | -2.5 | . | .
O=c1oc2cc(OCc3nn[nH]n3)ccc2c2c1CCCC2 | 0.1 | 0 | 0.58 | 96* | 95*
CC1=C(C(N)=O)C(c2ccncc2)n2nc(-c3ccccc3Cl)nc2N1 (stereo unspecified) | 0.8 | 0.9 | 0.41 | 6 | 22
CCOc1ccc(C2C=C(c3ccccc3)Nc3nnnn32)cc1 (stereo unspecified) | 0.4 | 0.4 | 0.16 | 62* | 64*
Cc1cc(C)c2c(c1)-c1c(ssc1=S)C(C)(C)N2C(=O)CSc1nncn1C | 0.7 | 0.6 | 0.44 | 41 | 30
COC(=O)C[C@H]1c2ccccc2S(=O)(=O)N1Cc1ccc(OC)cc1 | . | . | -0.54 | . | .
CC(=O)Nc1ccc(NC(=O)CSc2ccc(C)cc2)cc1 | 0.3 | 0.2 | -0.071 | 81* | 70*
CCN1CCN(C(=O)CS(=O)(=O)Cc2nc(-c3ccc(C)cc3)oc2C)CC1 | 1 | 0.8 | 1 | 20 | 4
SMILES | CYP2C19 act | CYP2C9 activ | Cav3 T inh | CYP2C9 inh | CYP2C19 inhib
COc1ccc(NC(=O)c2ccccc2NC(=O)COc2ccccc2)cc1 | 1.2 | 0.5 | -0.65 | 52* | -18
COc1ccc(C(=O)/C=C/Nc2cccc(O)c2)cc1 | 0.9 | 1.2 | -0.029 | -25 | 7
c1ccc2nc(-c3ccncc3)ccc2c1 | 0.3 | 0.6 | 0.29 | 36 | 68*
CCCCn1nnnc1NCc1ccc(N(CC)CC)cc1 | 0.3 | 0.5 | -0.66 | 50 | 74*
CCc1nnc(NC(=O)CSc2nnc(-c3ccccc3OC)n2-c2ccc(C)cc2)s1 | 0.2 | 0.3 | -0.58 | 72* | 77*
Cc1nc(SCC(=O)NCc2ccco2)c2c3c(sc2n1)CCCC3 | 0.8 | 0.6 | -2.2 | 37 | 24
c1ccc(C(c2nnnn2C2CCCC2)N2CCN(c3nc4ccccc4s3)CC2)cc1 (stereo unspecified) | . | . | -8.2* | . | .
COC(=O)c1c(F)c(F)c(NCCO)c(F)c1F | 1 | 1.1 | 0.24 | -7 | 2
COc1cccc(C(=O)OCc2ccccc2C#N)c1O | 0.1 | 0.2 | -1.7 | 76* | 92*
Cc1ccc(N(CC(=O)Nc2ccc(F)cc2)S(=O)(=O)N2CCCC2)cc1 | 0.7 | 0.4 | -3.2 | 62* | 34
Cn1c(N)c(C(=O)c2cc(-c3ccccn3)nc3ccccc23)c(=O)[nH]c1=O | 0.9 | 0.8 | 0.98 | 20 | 9
S=C(Nc1ccccc1Cl)Nc1ccc(Cl)cc1Cl | 0.4 | 0.5 | -1 | 45 | 58*
Cc1ccc(-c2nn3c(C)nnc3s2)cc1NCc1c(F)cccc1Cl | 0.3 | 0.3 | -1.8 | 74* | 68*
O=C(Nc1ccc(O)cc1C(=O)O)c1ccc2c(c1)C(=O)N(Cc1ccco1)C2=O | 1 | 0.4 | 0.45 | 60* | -2
NNC(=O)c1ccccc1CO | . | . | -1.7 | . | .
Cc1cc2c(c(=O)n1Cc1cccnc1)C(Cc1ccccc1)C(C#N)=C(N)O2 (stereo unspecified) | 0.3 | 0.3 | 1.8 | 68* | 74*
COc1ccccc1NC(=S)NNC(=O)c1nn(C)cc1Cl | 0.4 | 0.9 | 1.2 | 7 | 57*
Cn1c(SCCCC(=O)c2ccc(F)cc2)nnc1-c1ccncc1 | 0.3 | 0.4 | 0.69 | 59* | 71*
O=C(/C=C\Nc1ccc2c(c1)OCO2)c1ccccn1 | 0.4 | 0.7 | -0.035 | 31 | 57*
COC(=O)c1ccc(C2=NOC(C)(c3nnc(-c4cccc(Cl)c4)o3)C2)cc1 (stereo unspecified) | . | . | 1.2 | . | .
COC(=O)c1cc(Br)c(=O)n(Cc2cccnc2)c1 | 0.8 | 0.8 | 0.0081 | 16 | 21
CC1(C)Cc2c(cnn2-c2ccccc2)C(=O)/C1=N\NC(=O)c1ccccc1 | 0.8 | 0.8 | 0.71 | 17 | 17
CCc1ccccc1OCCOc1ccc(C)cc1OC | 0.7 | 0.9 | -0.21 | 8 | 29
OC1(c2cn(Cc3ccccc3)nn2)CCCCC1 | 0.9 | 1.1 | 0.069 | -5 | 10
CCCc1cc(=O)oc2cc(C)cc(OCC(=O)O)c12 | 0.8 | 0.6 | -1.5 | 43 | 17
